Targets with a hit are over-represented here; the source holds about 7,900 in all. About 0.6% of all pairs of compound and target were hits.
Assays:
Assay in all cases: log2 fold change, soluble protein after heating vs DMSO (PISA); higher = thermal stabilisation; K562 cells, 10 uM, 30 min; active = over 0.2 and 3.5 SD of the protein, either way, in both replicates (recomputed)
saracatinib = compound: CN1CCN(CCOc2cc(OC3CCOCC3)c3c(Nc4c(Cl)ccc5c4OCO5)ncnc3c2)CC1 [saracatinib]
Method in brief: (§1)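 Thermal stability values are relative to control samples and come from duplicates. They are expressed as log2 fold changes. For measurement, K562 cells (2×10^6 cells/mL) received 10 μM compound for 30 min, and aliquots were heated for 3 min over 48°C-58°C, pooled, and extracted at 4°C in PBS with 0.5% NP-40. Soluble protein, the supernatant after 21,000xg for 90 min, was quantified by TMTpro 16plex LC-MS/MS with equalised channel sums.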

sotrastaurin = compound: CN1CCN(c2nc(C3=C(c4c[nH]c5ccccc45)C(=O)NC3=O)c3ccccc3n2)CC1 [sotrastaurin]
Method in brief: as §1

alvocidib = compound: CN1CC[C@H](c2c(O)cc(O)c3c(=O)cc(-c4ccccc4Cl)oc23)[C@H](O)C1 [alvocidib]
Method in brief: as §1

Tubastatin A = compound: CN1CCc2c(c3ccccc3n2Cc2ccc(C(=O)NO)cc2)C1 [Tubastatin A]
Method in brief: as §1

[1] = compound: CNC(=O)C1=CC=CC=C1NC2=NC(=NC=C2Cl)NC3=C(C=C(C=C3)N4CCOCC4)OC
Method in brief: as §1

defactinib = compound: CNC(=O)c1ccc(Nc2ncc(C(F)(F)F)c(NCc3nccnc3N(C)S(C)(=O)=O)n2)cc1 [defactinib]
Method in brief: as §1

rucaparib = compound: CNCc1ccc(-c2[nH]c3cc(F)cc4c3c2CCNC4=O)cc1 [rucaparib]
Method in brief: as §1

[2] = compound: CNc1nc(-c2ccc3c(N)n[nH]c3c2)cc(N2C[C@@H](C(=O)NC3CCCCC3)CC[C@H]2C)n1
Method in brief: as §1

encorafenib = compound: COC(=O)N[C@@H](C)CNc1nccc(-c2cn(C(C)C)nc2-c2cc(Cl)cc(NS(C)(=O)=O)c2F)n1 [encorafenib]
Method in brief: as §1

[3] = compound: COC(=O)[C@H](CCSC)NC(=O)C1=C(C=C(C=C1)NC[C@H](CS)N)C2=CC=CC=C2
Method in brief: as §1

[4] = compound: COC1=CC=C(C=C1)CN2C=CC3=C2C=C(C=C3)C(=O)NO
Method in brief: as §1

filanesib = compound: CON(C)C(=O)N1N=C(c2cc(F)ccc2F)S[C@@]1(CCCN)c1ccccc1 [filanesib]
Method in brief: as §1

zotarolimus = compound: CO[C@H]1C[C@@H]2CC[C@@H](C)[C@@](O)(O2)C(=O)C(=O)N2CCCC[C@H]2C(=O)O[C@H]([C@H](C)C[C@@H]2CC[C@H](n3cnnn3)[C@H](OC)C2)CC(=O)[C@H](C)/C=C(\C)[C@@H](O)[C@@H](OC)C(=O)[C@H](C)C[C@H](C)/C=C/C=C/C=C/1C [zotarolimus]
Method in brief: as §1

idasanutlin = compound: COc1cc(C(=O)O)ccc1NC(=O)[C@@H]1N[C@@H](CC(C)(C)C)[C@](C#N)(c2ccc(Cl)cc2F)[C@H]1c1cccc(Cl)c1F [idasanutlin]
Method in brief: as §1

alisertib = compound: COc1cc(Nc2ncc3c(n2)-c2ccc(Cl)cc2C(c2c(F)cccc2OC)=NC3)ccc1C(=O)O [alisertib]
Method in brief: as §1

[5] = compound: COc1cc2nc(-c3cc(F)ccc3O)nc(N[C@@H]3CNC[C@H]3C(C)(C)O)c2cc1OC
Method in brief: as §1

gefitinib = compound: COc1cc2ncnc(Nc3ccc(F)c(Cl)c3)c2cc1OCCCN1CCOCC1 [gefitinib]
Method in brief: as §1

[6] = compound: COc1cccc2cc(-c3nc([C@H]4CC[C@H](C(=O)O)CC4)n4ncnc(N)c34)[nH]c12
Method in brief: as §1

lapatinib = compound: CS(=O)(=O)CCNCc1ccc(-c2ccc3ncnc(Nc4ccc(OCc5cccc(F)c5)c(Cl)c4)c3c2)o1 [lapatinib]
Method in brief: as §1

pictilisib = compound: CS(=O)(=O)N1CCN(Cc2cc3nc(-c4cccc5[nH]ncc45)nc(N4CCOCC4)c3s2)CC1 [pictilisib]
Method in brief: as §1

Measured: log2 fold change

RNF187 (UniProt Q5TA31)
Sequence of UniProt Q5TA31 (Q5TA31 whole entry, looked up): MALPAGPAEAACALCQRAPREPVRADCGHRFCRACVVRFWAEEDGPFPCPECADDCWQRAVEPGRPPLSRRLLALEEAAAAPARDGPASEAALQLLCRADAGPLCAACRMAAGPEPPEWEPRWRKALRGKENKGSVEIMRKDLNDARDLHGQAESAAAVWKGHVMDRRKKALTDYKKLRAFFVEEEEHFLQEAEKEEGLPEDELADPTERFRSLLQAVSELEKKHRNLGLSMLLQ
inactive: saracatinib -0.069 | sotrastaurin 0.001 | alvocidib -0.092 | Tubastatin A 0.196 | [1] -0.084 | defactinib -0.047 | rucaparib -0.139 | [2] 0.05 | encorafenib -0.042 | [3] -0.05 | [4] 0.028 | filanesib 0.003 | zotarolimus -0.006 | idasanutlin -0.032 | alisertib -0.104 | [5] 0.047 | gefitinib -0.012 | [6] -0.053 | lapatinib -0.07 | pictilisib -0.037

SAFB2 (UniProt Q14151)
Sequence of UniProt Q14151 (Q14151 whole entry, looked up): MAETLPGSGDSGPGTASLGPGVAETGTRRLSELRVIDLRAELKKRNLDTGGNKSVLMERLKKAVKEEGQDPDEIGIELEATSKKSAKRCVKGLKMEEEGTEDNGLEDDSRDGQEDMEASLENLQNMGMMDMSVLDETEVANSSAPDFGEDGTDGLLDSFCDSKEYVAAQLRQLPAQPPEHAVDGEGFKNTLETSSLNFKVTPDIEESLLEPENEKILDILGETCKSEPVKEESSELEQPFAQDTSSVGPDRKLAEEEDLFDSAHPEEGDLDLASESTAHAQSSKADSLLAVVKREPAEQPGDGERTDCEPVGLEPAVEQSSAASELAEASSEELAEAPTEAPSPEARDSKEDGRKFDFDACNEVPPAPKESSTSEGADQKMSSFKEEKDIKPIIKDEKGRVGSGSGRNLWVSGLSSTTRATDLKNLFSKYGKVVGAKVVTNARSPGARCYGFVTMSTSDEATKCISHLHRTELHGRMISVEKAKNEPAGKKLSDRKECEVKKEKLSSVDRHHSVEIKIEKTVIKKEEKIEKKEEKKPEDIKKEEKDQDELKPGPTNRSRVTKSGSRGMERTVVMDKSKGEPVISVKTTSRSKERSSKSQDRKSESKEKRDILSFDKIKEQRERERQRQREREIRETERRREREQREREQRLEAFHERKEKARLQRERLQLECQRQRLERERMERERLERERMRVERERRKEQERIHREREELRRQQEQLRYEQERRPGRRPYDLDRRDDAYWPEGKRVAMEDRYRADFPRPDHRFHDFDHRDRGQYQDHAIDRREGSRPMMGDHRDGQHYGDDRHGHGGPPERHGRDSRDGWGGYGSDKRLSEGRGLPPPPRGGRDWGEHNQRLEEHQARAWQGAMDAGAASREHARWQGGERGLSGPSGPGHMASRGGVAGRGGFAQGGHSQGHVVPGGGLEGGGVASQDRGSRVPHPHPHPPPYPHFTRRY
active: filanesib 0.409
inactive: saracatinib -0.055 | sotrastaurin -0.028 | alvocidib 0.149 | Tubastatin A -0.048 | [1] -0.022 | defactinib 0.144 | rucaparib 0.1 | [2] -0.067 | encorafenib 0.029 | [3] -0.005 | [4] -0.044 | zotarolimus 0.017 | idasanutlin 0.085 | alisertib -0.045 | [5] -0.046 | gefitinib 0 | [6] -0.037 | lapatinib 0.048 | pictilisib -0.032

RB1 (UniProt P06400)
Sequence of UniProt P06400 (P06400 whole entry, looked up): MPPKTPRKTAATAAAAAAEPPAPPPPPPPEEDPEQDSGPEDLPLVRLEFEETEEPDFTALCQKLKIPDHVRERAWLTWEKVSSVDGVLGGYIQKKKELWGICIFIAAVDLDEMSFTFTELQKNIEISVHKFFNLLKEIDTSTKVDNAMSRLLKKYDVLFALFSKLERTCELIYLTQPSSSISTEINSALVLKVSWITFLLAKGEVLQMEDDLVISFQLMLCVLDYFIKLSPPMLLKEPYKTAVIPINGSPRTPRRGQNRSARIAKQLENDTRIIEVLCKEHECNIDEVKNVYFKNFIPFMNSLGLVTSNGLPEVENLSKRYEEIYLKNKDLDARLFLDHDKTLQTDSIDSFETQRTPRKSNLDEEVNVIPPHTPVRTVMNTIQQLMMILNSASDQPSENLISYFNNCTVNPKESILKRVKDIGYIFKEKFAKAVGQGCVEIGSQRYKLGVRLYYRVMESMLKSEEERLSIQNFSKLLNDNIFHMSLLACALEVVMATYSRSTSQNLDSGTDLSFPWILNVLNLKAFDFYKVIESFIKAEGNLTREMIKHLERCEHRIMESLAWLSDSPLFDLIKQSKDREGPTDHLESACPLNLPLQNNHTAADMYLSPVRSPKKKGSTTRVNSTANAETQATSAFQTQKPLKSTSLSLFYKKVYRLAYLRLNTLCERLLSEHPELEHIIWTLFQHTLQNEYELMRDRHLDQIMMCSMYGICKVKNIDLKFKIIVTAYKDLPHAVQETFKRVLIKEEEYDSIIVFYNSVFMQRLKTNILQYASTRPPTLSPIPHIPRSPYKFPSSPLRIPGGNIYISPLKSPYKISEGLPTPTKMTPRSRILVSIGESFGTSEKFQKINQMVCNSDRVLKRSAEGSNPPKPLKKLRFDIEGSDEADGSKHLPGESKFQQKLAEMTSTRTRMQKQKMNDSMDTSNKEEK
inactive: saracatinib 0.026 | sotrastaurin -0.038 | Tubastatin A 0.061 | [1] 0.026 | defactinib -0.176 | rucaparib -0.195 | [2] 0.016 | encorafenib 0.006 | [3] 0.019 | [4] -0.028 | filanesib -0.08 | zotarolimus 0.011 | idasanutlin 0 | alisertib -0.016 | gefitinib 0.006 | [6] 0.052 | lapatinib 0.025 | pictilisib 0.033
active: alvocidib -0.885 | [5] -0.325

SDHAF2 (UniProt Q9NX18)
Sequence of UniProt Q9NX18 (Q9NX18 whole entry, looked up): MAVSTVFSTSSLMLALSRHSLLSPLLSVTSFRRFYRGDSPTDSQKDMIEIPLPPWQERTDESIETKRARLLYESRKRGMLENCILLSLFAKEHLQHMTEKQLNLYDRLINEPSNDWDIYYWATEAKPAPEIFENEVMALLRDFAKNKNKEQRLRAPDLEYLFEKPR
inactive: saracatinib 0.08 | sotrastaurin -0.035 | alvocidib -0.026 | Tubastatin A 0.037 | [1] 0.016 | defactinib -0.002 | rucaparib 0.115 | [2] -0.078 | encorafenib -0.003 | [3] 0.01 | [4] 0.063 | filanesib -0.03 | zotarolimus 0.068 | idasanutlin -0.085 | alisertib 0.02 | [5] -0.163 | gefitinib 0.09 | [6] 0.102 | lapatinib -0.013 | pictilisib 0.091

RARS2 (UniProt Q5T160)
inactive: saracatinib 0.005 | sotrastaurin -0.101 | alvocidib -0.086 | Tubastatin A -0.056 | [1] -0.035 | defactinib -0.064 | rucaparib 0.003 | [2] -0.042 | encorafenib 0.026 | [3] -0.003 | [4] 0.009 | zotarolimus 0.007 | idasanutlin -0.071 | alisertib -0.016 | [5] -0.028 | gefitinib -0.013 | [6] 0.051 | lapatinib 0.051 | pictilisib -0.031
active: filanesib -0.245

RBM8A (UniProt Q9Y5S9)
inactive: saracatinib 0.011 | sotrastaurin -0.002 | alvocidib 0.188 | Tubastatin A 0.045 | [1] -0.032 | defactinib 0.075 | rucaparib -0.043 | [2] -0.006 | encorafenib 0.025 | [3] 0.012 | [4] -0.061 | filanesib 0.028 | zotarolimus -0.018 | idasanutlin -0.01 | alisertib -0.024 | [5] 0.094 | gefitinib 0.038 | [6] -0.029 | lapatinib -0.028 | pictilisib -0.013

RAD51 (UniProt Q06609)
Sequence of UniProt Q06609 (Q06609 whole entry, looked up): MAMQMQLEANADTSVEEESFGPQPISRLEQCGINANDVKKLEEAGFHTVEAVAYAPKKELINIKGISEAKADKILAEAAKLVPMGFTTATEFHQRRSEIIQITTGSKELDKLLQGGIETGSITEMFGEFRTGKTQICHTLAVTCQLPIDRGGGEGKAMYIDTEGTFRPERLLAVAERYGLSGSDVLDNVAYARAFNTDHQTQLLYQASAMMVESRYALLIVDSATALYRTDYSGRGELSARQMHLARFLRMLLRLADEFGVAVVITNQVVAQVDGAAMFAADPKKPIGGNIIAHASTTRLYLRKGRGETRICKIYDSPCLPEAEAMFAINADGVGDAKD
active: [1] 0.337
inactive: saracatinib -0.013 | sotrastaurin 0.004 | alvocidib -0.002 | Tubastatin A 0.099 | defactinib 0.027 | rucaparib -0.035 | [2] -0.011 | encorafenib 0.005 | [3] -0.041 | [4] -0.057 | filanesib 0.003 | zotarolimus -0.034 | idasanutlin -0.072 | alisertib 0.041 | [5] -0.022 | gefitinib -0.07 | [6] 0.012 | lapatinib -0.024 | pictilisib -0.02

RARS (UniProt P54136)
Sequence of UniProt P54136 (P54136 whole entry, looked up): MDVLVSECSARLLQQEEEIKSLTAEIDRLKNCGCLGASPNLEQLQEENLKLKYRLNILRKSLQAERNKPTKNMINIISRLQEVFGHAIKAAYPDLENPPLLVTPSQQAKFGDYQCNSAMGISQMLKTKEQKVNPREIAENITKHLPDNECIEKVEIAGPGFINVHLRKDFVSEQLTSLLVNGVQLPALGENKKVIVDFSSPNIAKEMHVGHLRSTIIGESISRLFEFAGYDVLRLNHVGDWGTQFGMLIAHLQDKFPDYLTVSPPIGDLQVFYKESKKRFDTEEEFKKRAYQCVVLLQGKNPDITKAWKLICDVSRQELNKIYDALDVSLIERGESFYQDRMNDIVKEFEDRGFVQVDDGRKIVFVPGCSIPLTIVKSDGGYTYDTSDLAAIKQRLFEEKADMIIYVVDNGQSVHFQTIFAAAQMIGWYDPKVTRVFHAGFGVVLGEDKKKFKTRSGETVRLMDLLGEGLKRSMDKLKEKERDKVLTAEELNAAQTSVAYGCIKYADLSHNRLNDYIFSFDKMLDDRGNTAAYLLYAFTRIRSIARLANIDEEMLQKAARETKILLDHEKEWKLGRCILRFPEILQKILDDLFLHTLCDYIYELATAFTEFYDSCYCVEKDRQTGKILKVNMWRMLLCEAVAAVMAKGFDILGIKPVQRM
inactive: saracatinib -0.103 | sotrastaurin -0.192 | alvocidib 0.151 | Tubastatin A 0.008 | [1] -0.073 | defactinib 0.187 | rucaparib 0.367 | [2] 0.138 | encorafenib 0.217 | [3] -0.024 | [4] -0.045 | filanesib 0.079 | zotarolimus 0.049 | idasanutlin 0.052 | alisertib -0.059 | [5] -0.032 | gefitinib -0.025 | [6] -0.203 | lapatinib -0.008 | pictilisib -0.07

RAB5C isoform 2 (UniProt P51148)
Sequence of UniProt P51148 (P51148 whole entry, looked up): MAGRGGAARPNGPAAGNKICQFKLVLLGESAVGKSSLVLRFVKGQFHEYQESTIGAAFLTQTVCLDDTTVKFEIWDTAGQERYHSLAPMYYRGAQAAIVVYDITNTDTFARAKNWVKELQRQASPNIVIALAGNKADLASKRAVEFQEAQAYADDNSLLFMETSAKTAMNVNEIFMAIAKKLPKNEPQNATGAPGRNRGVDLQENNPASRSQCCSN
inactive: saracatinib 0.08 | sotrastaurin -0.011 | alvocidib 0.011 | Tubastatin A 0.013 | [1] -0.013 | defactinib -0.011 | rucaparib -0.02 | [2] 0.003 | encorafenib -0.039 | [3] 0.017 | [4] -0.002 | filanesib -0.053 | zotarolimus -0.015 | idasanutlin -0.055 | alisertib -0.095 | [5] 0.015 | gefitinib 0.013 | [6] 0.038 | lapatinib -0.027 | pictilisib -0.017

SEC23A (UniProt Q15436)
active: rucaparib 0.296
inactive: saracatinib 0.133 | sotrastaurin 0.008 | alvocidib -0.066 | Tubastatin A -0.008 | [1] -0.019 | defactinib -0.078 | [2] 0.037 | encorafenib -0.171 | [3] -0.035 | [4] 0.024 | filanesib 0.013 | zotarolimus 0.025 | idasanutlin -0.026 | alisertib -0.027 | [5] 0.043 | gefitinib 0.007 | [6] 0.01 | lapatinib -0.045 | pictilisib 0.049

RBM26 isoform 2 (UniProt Q5T8P6)
active: defactinib -0.489
inactive: saracatinib -0.01 | sotrastaurin -0.193 | alvocidib -0.226 | Tubastatin A 0.094 | [1] -0.074 | rucaparib -0.039 | [2] 0.025 | encorafenib 0.03 | [3] -0.032 | [4] 0.086 | filanesib -0.071 | zotarolimus 0.03 | idasanutlin -0.025 | alisertib 0.093 | [5] -0.045 | gefitinib 0.064 | [6] 0.009 | lapatinib 0.034 | pictilisib 0.059

SCD (UniProt O00767)
Sequence of UniProt O00767 (O00767 whole entry, looked up): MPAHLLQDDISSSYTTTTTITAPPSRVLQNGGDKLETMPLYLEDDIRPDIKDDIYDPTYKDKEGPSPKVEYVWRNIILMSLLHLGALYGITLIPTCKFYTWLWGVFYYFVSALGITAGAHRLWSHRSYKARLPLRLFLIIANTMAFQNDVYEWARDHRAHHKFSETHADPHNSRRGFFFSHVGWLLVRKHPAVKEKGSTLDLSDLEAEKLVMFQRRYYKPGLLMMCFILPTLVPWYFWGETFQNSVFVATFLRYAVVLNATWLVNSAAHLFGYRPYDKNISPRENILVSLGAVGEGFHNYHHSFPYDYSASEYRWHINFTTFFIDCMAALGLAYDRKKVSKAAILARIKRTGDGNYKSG
inactive: saracatinib 0.066 | sotrastaurin 0.036 | alvocidib 0.049 | Tubastatin A -0.234 | [1] 0.024 | defactinib 0.025 | rucaparib -0.006 | [2] -0.164 | encorafenib 0.04 | [3] 0.045 | filanesib -0.074 | zotarolimus -0.024 | idasanutlin -0.001 | alisertib 0.014 | [5] -0.054 | gefitinib 0.019 | [6] 0.048 | lapatinib -0.017 | pictilisib -0.053
active: [4] -0.458

RBM33 (UniProt Q96EV2)
active: defactinib -0.273
inactive: saracatinib 0.071 | sotrastaurin -0.017 | alvocidib -0.177 | Tubastatin A 0.007 | [1] -0.021 | rucaparib -0.017 | [2] -0.044 | encorafenib 0.02 | [3] 0.03 | [4] 0.134 | filanesib 0.013 | zotarolimus 0.03 | idasanutlin 0.042 | alisertib -0.031 | [5] -0.078 | gefitinib 0.035 | [6] -0.028 | lapatinib 0.008 | pictilisib -0.044

RUFY3 isoform 3 (UniProt Q7L099)
Sequence of UniProt Q7L099 (Q7L099 whole entry, looked up): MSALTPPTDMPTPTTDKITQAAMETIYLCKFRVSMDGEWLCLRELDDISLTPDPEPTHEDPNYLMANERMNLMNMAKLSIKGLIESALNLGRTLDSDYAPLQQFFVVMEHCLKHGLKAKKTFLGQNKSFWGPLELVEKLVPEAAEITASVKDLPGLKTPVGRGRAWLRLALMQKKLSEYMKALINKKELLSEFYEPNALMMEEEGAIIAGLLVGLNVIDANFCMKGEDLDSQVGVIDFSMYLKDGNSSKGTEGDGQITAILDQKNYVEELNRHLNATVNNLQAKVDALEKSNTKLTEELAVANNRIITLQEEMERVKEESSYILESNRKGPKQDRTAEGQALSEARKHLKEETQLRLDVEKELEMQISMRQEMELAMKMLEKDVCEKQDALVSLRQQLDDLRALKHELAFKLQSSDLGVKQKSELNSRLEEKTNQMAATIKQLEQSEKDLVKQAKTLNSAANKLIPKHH
inactive: saracatinib -0.054 | sotrastaurin -0.036 | alvocidib -0.133 | Tubastatin A 0 | [1] -0.029 | defactinib -0.028 | rucaparib 0.105 | [2] -0.255 | encorafenib -0.017 | [3] -0.059 | [4] -0.06 | filanesib 0.053 | zotarolimus 0.003 | idasanutlin -0.108 | alisertib 0.155 | [5] 0.045 | gefitinib 0.08 | [6] -0.122 | lapatinib -0.01 | pictilisib 0.018

RAP1GDS1 isoform 5 (UniProt P52306)
Sequence of UniProt P52306 (P52306 whole entry, looked up): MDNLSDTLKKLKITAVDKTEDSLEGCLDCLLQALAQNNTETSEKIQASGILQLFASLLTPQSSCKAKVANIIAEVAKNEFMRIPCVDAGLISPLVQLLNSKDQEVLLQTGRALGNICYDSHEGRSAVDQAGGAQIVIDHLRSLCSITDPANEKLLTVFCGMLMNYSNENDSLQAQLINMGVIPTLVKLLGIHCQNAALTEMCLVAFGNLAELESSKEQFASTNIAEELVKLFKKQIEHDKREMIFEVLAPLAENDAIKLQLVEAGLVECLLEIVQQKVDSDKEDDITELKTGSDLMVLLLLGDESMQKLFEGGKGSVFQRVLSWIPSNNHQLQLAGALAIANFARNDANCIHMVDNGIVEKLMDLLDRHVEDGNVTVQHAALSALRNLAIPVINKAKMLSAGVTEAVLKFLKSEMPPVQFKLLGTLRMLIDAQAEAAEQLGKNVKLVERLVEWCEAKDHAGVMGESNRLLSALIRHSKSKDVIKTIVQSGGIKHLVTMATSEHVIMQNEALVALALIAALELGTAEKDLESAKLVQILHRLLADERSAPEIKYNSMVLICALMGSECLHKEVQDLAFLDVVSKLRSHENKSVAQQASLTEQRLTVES
inactive: saracatinib 0.004 | sotrastaurin -0.077 | alvocidib -0.069 | Tubastatin A -0.01 | [1] 0.006 | defactinib -0.017 | rucaparib -0.006 | [2] -0.024 | encorafenib 0.176 | [3] 0.139 | [4] -0.026 | filanesib -0.019 | zotarolimus 0.022 | idasanutlin -0.023 | alisertib -0.041 | [5] -0.025 | gefitinib 0.066 | [6] -0.072 | lapatinib 0.091 | pictilisib 0.015

— the supplement of paper PMC10849652
